According to the OligoGym collection:

target: CSGALNACT1; assay: pooled miR-30 sensor sort-seq; sequence = guide strand; settings: shRNA
Further: reference of the scale not given here.

Sequence | sensor-assay potency score (higher = more potent)
TAATTCAGTTACTTCCACCTGG | 0.629
TATTAGTACAAACCATTCCTTC | -0.885
TATCTCGTGCCTGAACACCAGC | -0.848
TTGATGTCCAGATCAAACCCAC | -0.21
TTGGACTGCATGCACATCTTGT | -0.464
TTAAACAATGAGTTTACTGTGA | -0.267
TATTGATGAAGTCTGACCGATA | -0.823
TTAGCTGTGCAATACCACCTTC | -0.0505
ATATTGATGAAGTCTGACCGAT | -0.598

target: CSTF3; assay: as above; settings: shRNA

Sequence | sensor-assay potency score (higher = more potent)
TTTGGTATCTTGCATCTTCGGA | -0.026
TTTGTCTATAGGTTGATTCTGT | -0.133
TACTTGTTATAGTCTCTCCAGA | -0.878
TTATTCTTTGATTTTCTGCATA | -0.891
TTGTTTTTTCTCAAGAACCATG | -1.15
TGAACTTGTATCTATCTACTAG | -0.0129
TACTGCATTACTTTCCACGGGG | 0.0681
TTCATCTGAATCCTCGTTGGGC | 0.448
TAAATCAATGTGCAAAACCTTC | -1.01
TTCTTCTTCAATAAAGTGCTTA | -0.0244
TAGAGCATAGGTCTGTTCCGTA | 0.181
TATAGAAGGAGCTACAACTGGG | 0.225
TTTGTTTCCAAGAACCTTGTAA | 0.432
TTGAATGCTGTAAACCGTCTTT | -0.262
TTCTGGTATCTTCTCTTGCTTT | -0.975
TTTGCTTAGAGCATAGGTCTGT | 0.755
TTGATCATCGGATTAACACAAC | -0.951
TTGGTATCTTGCATCTTCGGAA | -0.546
TTTTCTATCCACTTCATCTTTC | -0.135
TTTAGCTAAATGAATATTGATA | -0.643
TCGGATTAACACAACCTCGTTG | -0.511
TTCCATTCCAATTTTATCCAGT | -0.0677
TAGCTGCTAGCTTAGCACGGGA | -0.406
TTTCTTTGTAACTTGGTAGTTT | -0.139

target: CT47A1; assay: as above; settings: shRNA

Sequence | sensor-assay potency score (higher = more potent)
TTCTTCACCTTGTTTTCTGCAT | -0.231
TCTGCGTCTGGTTCCTCTGTGG | -0.289
TGTTTTCTGCATCCTTCTCTTT | -1.05
TTGTTTTCTGCATCCTTCTCTT | -0.0876
TTTAGTGACTTCCTCTGGGGCC | -0.087
TATGAGGATGTGGTCGTTGTGA | -0.634
